Tested on: Vero E6 infected with SARS-CoV-2
Test: inhibition of SARS-CoV-2 cytopathic effect; higher = more antiviral protection, active = above 15
Details: 48 h

Measured: inhibition of SARS-CoV-2 cytopathic effect

CO/N=C(\C(=O)N[C@@H]1C(=O)N2C(C(=O)O)=C(CSc3nc(=O)c(O)nn3C)CS[C@H]12)c1csc(N)n1 [ceftriaxone]
inactive: 1 nM -1.95% | 8.33 nM -0.8% | 100 nM 1.41% | 833.33 nM 0.59% | 10000 nM 2.56%

CC(=O)OCC(=O)[C@@]1(O)CC[C@H]2[C@@H]3CCC4=CC(=O)C=C[C@]4(C)[C@H]3[C@@H](O)C[C@@]21C [prednisolone-acetate]
inactive: 1 nM 0.64% | 8.33 nM 0.57% | 100 nM -0.58% | 833.33 nM -0.51% | 10000 nM 0.26%

CCN(CC)CC1CCCCN1CC(=O)N1c2ccccc2C(=O)Nc2cccnc21 (stereo not given) [otenzepad]
inactive: 1 nM 2.23% | 8.33 nM 3.08% | 100 nM -0.68% | 833.33 nM 5.55% | 10000 nM 0.04%

C=C1CC[C@@H]2[C@](C)(CO)[C@H](O)CC[C@@]2(C)[C@@H]1C/C=C1/C(=O)OC[C@H]1O [andrographolide]
inactive: 1 nM -3.07% | 8.33 nM -2.2% | 100 nM -0.1% | 833.33 nM 8.92%
active: 10000 nM 32.5%

N#Cc1cc(NC(=O)C(=O)O)c(Cl)c(NC(=O)C(=O)O)c1 [lodoxamide]
inactive: 1 nM -2.56% | 8.33 nM 1.86% | 100 nM -0.16% | 833.33 nM -3.06% | 10000 nM -0.06%

CCCCCCCCCC(=O)O[C@H]1CC[C@H]2[C@@H]3CCC4=CC(=O)CC[C@@H]4[C@H]3CC[C@]12C [Nandrolone decanoate]
inactive: 1 nM 0.16% | 8.33 nM 0.18% | 100 nM -0.72% | 833.33 nM 0.02% | 10000 nM -4.93%

O=C1CC[C@@]2(O)[C@H]3Cc4ccc(O)c5c4[C@@]2(CCN3CC2CC2)[C@H]1O5
inactive: 1 nM 4.81% | 8.33 nM 3.83% | 100 nM 1.26% | 833.33 nM -1.24% | 10000 nM 0.01%

COC[C@@H](c1ccc(C(F)(F)F)cc1)N1CCN(C2(C)CCN(C(=O)c3c(C)ncnc3C)CC2)C[C@@H]1C [vicriviroc]
inactive: 1 nM -0.96% | 8.33 nM -0.11% | 100 nM -0.52% | 833.33 nM 0.02% | 10000 nM -0.9%

CCCCCCCCc1ccc(CCC(N)(CO)CO)cc1 [fingolimod]
active: 10000 nM 15.2%
inactive: 1 nM 0% | 8.33 nM 2.1% | 100 nM -0.53% | 833.33 nM -4%

CN(C)c1ccc(/C=C2\C(=O)Nc3ccccc32)cc1
inactive: 1 nM 2.81% | 8.33 nM -0.37% | 100 nM 1.44% | 833.33 nM 2.25% | 10000 nM 0.95%

NC(=S)N/N=C/c1ccncc1 [perchlozone]
inactive: 1 nM 2.2% | 8.33 nM 1.74% | 100 nM 0.96% | 833.33 nM 2.38% | 10000 nM 3.63%

CCn1c2ccccc2c2cc(Nc3ccnc(NCCCN4CCOCC4)n3)ccc21
inactive: 1 nM -2.13% | 8.33 nM -1.13% | 100 nM 0.05% | 833.33 nM -0.2%
active: 10000 nM 69.3%

O=C(/C=C/c1ccc(CN(CCO)CCc2c[nH]c3ccccc23)cc1)NO [dacinostat]
inactive: 1 nM -2.47% | 8.33 nM -2.54% | 100 nM -6.55% | 833.33 nM -21.1% | 10000 nM -23.2%

CCOC(=O)[C@@](C)(N)Cc1ccc(O)c(O)c1 [methyldopate]
inactive: 1 nM 6.97% | 8.33 nM 1.54% | 100 nM -0.9% | 833.33 nM 1.46% | 10000 nM 2.33%

c1ccc(Cn2c(N3CCNCC3)nc3ccccc32)cc1 [lerisetron]
inactive: 1 nM 1.65% | 8.33 nM -0.34% | 100 nM -0.91% | 833.33 nM -3.79% | 10000 nM -5.52%

Cc1cn2nc([C@@H]3CCCCN3C(=O)c3cc(Cl)ccc3NS(C)(=O)=O)cc2nc1N1CC[C@H](N)C1 [presatovir]
inactive: 1 nM 2.31% | 8.33 nM 0.48% | 100 nM -1.98% | 833.33 nM -1.96% | 10000 nM -4.09%

CC(C)(C)c1cc(/C=C(\C#N)C(N)=S)cc(C(C)(C)C)c1O [tyrphostin-AG-879]
inactive: 1 nM -1.49% | 8.33 nM -0.31% | 100 nM -1.98% | 833.33 nM 5.42% | 10000 nM 8.93%

CC1Cc2ccccc2N1NC(=O)c1ccc(Cl)c(S(N)(=O)=O)c1 (stereo not given) [indapamide]
inactive: 1 nM 0.88% | 8.33 nM 2.8% | 100 nM 0.11% | 833.33 nM 1.3% | 10000 nM 1.05%

COc1cc2c(Oc3ccc4[nH]c(C)cc4c3F)ccnc2cc1OCC1(N)CC1 [anlotinib]
inactive: 1 nM 1.84% | 8.33 nM -1.41% | 100 nM 1.56% | 833.33 nM 1.39% | 10000 nM -7.82%

Cc1nc(-c2cn3c(n2)-c2ccc(-c4cnn(C(C)(C)C(N)=O)c4)cc2OCC3)n(C(C)C)n1 [taselisib]
inactive: 1 nM 3.71% | 8.33 nM 1.62% | 100 nM -1.05% | 833.33 nM -1.92% | 10000 nM -8.91%

OB1OCc2cc(Cl)ccc21
inactive: 1 nM 1.12% | 8.33 nM 2.29% | 100 nM 2.68% | 833.33 nM 2.33% | 10000 nM 1.07%

Cc1occc(=O)c1[O-].Cc1occc(=O)c1[O-].[O]=[V+2] [bis(maltolato)oxovanadium(IV)]
inactive: 1 nM 1.28% | 8.33 nM 1.37% | 100 nM 0.44% | 833.33 nM -2.57% | 10000 nM -1.02%

COc1ccc(O)c(C(C)(C)C)c1.COc1ccc(O)cc1C(C)(C)C [butylated-hydroxyanisole]
inactive: 1 nM -2.13% | 8.33 nM -2.11% | 100 nM -2.79% | 833.33 nM 0.85% | 10000 nM -1.88%

COc1cc(/C=C/C(=O)N2CCN(CC(=O)N3CCCC3)CC2)cc(OC)c1OC [cinepazide]
inactive: 1 nM 5.93% | 8.33 nM 5.29% | 100 nM 8.11% | 833.33 nM -1.14% | 10000 nM 0.17%

O=C1OC2(c3ccccc31)c1cc(I)c(O)c(I)c1Oc1c2cc(I)c(O)c1I [erythrosine]
inactive: 1 nM -2.4% | 8.33 nM -1.04% | 100 nM -2.6% | 833.33 nM -4.79% | 10000 nM -12.8%

CCCc1ccc(C(=O)O)cc1 [4-propylbenzoic-acid]
inactive: 1 nM -0.54% | 8.33 nM 0.51% | 100 nM -0.57% | 833.33 nM -0.84% | 10000 nM 1.58%

Source: the supplement of paper PMC13380429
